mHTT-CaM PPI inh – inhibitors of human mutant huntingtin-calmodulin interaction; P42858; AlphaScreen His-mHTT/GST-CaM binding, luminescence; inhibition, % at 15 µM; 3.6% of 190,000 active;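 also: 0% = both proteins with DMSO and 100% = one protein alone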
Pf apPOL inh – Pf-apPOL DNA polymerase inhibition; Recombinant Pf-apPOL, molecular beacon fluorescence, 1.5 h; inhibition, % at 10 µM; 0.25% of 210,000 active
* = called active by the depositor; . = no result shown. This is a sample that favours compounds with a hit; in the whole collection about 3.5% have one here. Rule as the data show it: active = inhibition above about 50%; inactive = the rest.

SMILES	mHTT-CaM PPI inh	Pf apPOL inh
CC1(C)CC(=O)C2=C(C1)Nc1ccccc1N(C(=O)C(F)(F)F)C2c1cccnc1 (configuration not stated)	4	63*
CCN1c2cc(C)ccc2-n2cccc2C12CCN(C(=O)NCc1ccc(F)cc1)CC2	93*	2
CCOc1cc2c(c([N+](=O)[O-])c1)NC(c1ccccc1F)C1CC=CC21 (configuration not stated)	95*	-2
CC(=O)N1CCC2(CC1)N=C(c1ccc3c(c1)OCO3)CC(c1ccccc1O)N2 (configuration not stated)	18	8
COc1cc(OC)c(C2SCCN2S(=O)(=O)c2ccc(Cl)cc2)cc1OC (configuration not stated)	32	-4
CN(CCCNC(=O)c1csc2c1CCCCC2)Cc1ccccc1	1	0
O=S(=O)(c1ccccc1)N1CCN(S(=O)(=O)c2ccccc2)C1	-7	8
COc1ccc(/C=C2\C=C(c3ccccc3)N(c3ccc(N(C)C)cc3)C2=O)cc1	36	2
O=C(CN(Cc1ccccc1)S(=O)(=O)c1ccc(F)cc1)N1CCOCC1	-2	0
CC1Oc2ccccc2OC1C(=O)N1CC2(COC(C)(C)OC2)C1 (configuration not stated)	-4	-6
COC(=O)C1=C(C(=O)OC)[C@]2([C@@H]3C/C=C\CN[C@@H](Cc4ccccc4)C(=O)N3Cc3ccccc3)C=C[C@H]1O2	25	-3
COc1ccccc1NC(=O)c1c(NCc2ccccn2)sc2c1CCCCC2	73*	-17
O=[N+]([O-])c1ccccc1C(N1CCOCC1)N1CCOCC1	2	-3
O=C(Nc1ccc(-c2nc3ccccc3s2)c(O)c1)c1ccco1	-4	-5
Cc1cc(C(=O)NCc2ccccc2)nc2cc(-c3ccccn3)nn12	-11	-3
Cc1ccc(S(=O)(=O)Nc2ccc(N(C)C)cc2)cc1	55*	-56
O=C1CC(c2ccc3c(c2)OCO3)Sc2nc(-c3ccccc3)nn21 (configuration not stated)	1	-8
Cc1ccccc1C1=N/C(=C\c2cccn2C)C(=O)O1	19	5
COc1ccc(CNC(=O)N2CCCC3(C2)Nc2ccccc2NC3=NC2CCCC2)cc1 (configuration not stated)	15	0
Cn1c(SCC(=O)c2ccc(O)cc2)nnc1-c1ccco1	-1	-3
NC(=O)c1ccc(NC(=O)C2C3C=CC(C3)C2C(=O)O)cc1 (configuration not stated)	-3	1
CC(=O)NC1CCCc2c1[nH]c1ccc(C)cc21 (configuration not stated)	5	99*
O=C(CCS(=O)(=O)c1ccc(Br)cc1)Nc1ccc(F)c(Cl)c1	-9	-2
Cc1cc(C(=O)N2CCOCC2)n(CC(=O)Nc2cccc(C(F)(F)F)c2)n1	1	-5
O=C(NCc1ccccn1)C1CC(=O)N(CCc2c[nH]c3ccc(Cl)cc23)C1 (configuration not stated)	92*	-3
SMILES	mHTT-CaM PPI inh	Pf apPOL inh
Cc1cccc(N2COc3ccc(Br)cc3C2)c1	99*	-3
CCC(=O)Nc1ccc(Oc2ccc(C)cc2)nc1	11	-2
COCCCN1COc2ccc3c(C)c(-c4ccccc4)c(=O)oc3c2C1	12	-10
COc1cc(NC(=O)NCCNC(=O)c2ccc(NC(=O)C(C)(C)C)cc2)cc(OC)c1	1	-3
CNc1cc(Nc2cccc(C)c2)c2c3c(onc13)-c1ccccc1C2=O	89*	1
CCOc1ccc(S(=O)(=O)N(C(=O)c2ccncc2)c2ccc3oc4c(c3c2)CCCC4)cc1	30	-4
CCOC(=O)Cc1nc(-c2ccccn2)n[nH]1	98*	-6
Fc1ccc(Nc2nc(-c3ccccc3)cs2)cc1	30	1
O=[N+]([O-])c1ccc(C2Nc3cc(Cl)cc(Cl)c3C3C=CCC32)cc1 (configuration not stated)	60*	-5
CCOC(=O)N1CCC2(CC1)N=C(c1ccc(F)cc1)CC(c1cc(Cl)ccc1O)N2 (configuration not stated)	29	4
O=C(Nc1ccc(Cl)c(C(F)(F)F)c1)C(NS(=O)(=O)c1cccs1)c1ccccc1 (configuration not stated)	100*	-8
CC(C)c1ccc(C(=O)N2CCCC2COc2ccc(C(=O)N3CCOCC3)cc2)cc1 (configuration not stated)	10	52*
COc1ccc(OC)c(CN2CCc3nc(Nc4ccccc4F)ncc3C2)c1	30	-2
N#Cc1c2c(c(NCCCN3CCOCC3)n3c1nc1ccccc13)CCC2	6	67*
CN(C)CCCN(C(=O)c1nc2ccccc2s1)c1nc2c(Cl)cccc2s1	25	11
O=C(c1ccccc1)N1CCC(CCNS(=O)(=O)c2cc(F)ccc2F)CC1	49	-3
COc1ccc(C(=O)N2CCN=C2N2CCN(c3cccc(Cl)c3)CC2)cc1	85*	0
COc1cc(N=Cc2nc(-c3ccccc3F)oc2O)c(C(=O)O)cc1OC	0	2
O=C(NCc1ccccc1)O[C@H]1CCC12CCC(c1ccccc1)CC2 (some centres not stated)	-9	-1
CCCCc1ccc(/C=C(\C#N)C(N)=S)s1	63*	.
Cc1cc(N2CCN(C)CC2)nc2ccc(NC(=O)c3cc(-c4ccco4)nc4ccccc34)cc12	57*	5
Fc1cccc(CN2CCc3nc(N4CCN(c5ccccc5F)CC4)ncc3C2)c1	3	3
O=S(=O)(C1CC1)N1CCCC2(C1)Nc1ccccc1NC2=NCc1ccccc1 (configuration not stated)	62*	-5
COc1cccc(CCC(=O)N2CCC3(C2)Nc2cccnc2NC3=NC(C)(C)C)c1 (configuration not stated)	10	1
COc1ccc(C2/C=C\CN(C(=O)c3ccc(C)cc3)[C@@H](C)C(=O)N2Cc2ccc(F)cc2)cc1 (some centres not stated)	93*	-6
SMILES	mHTT-CaM PPI inh	Pf apPOL inh
CCCCNC(=O)C1CCc2sc(C(=O)N3CCCC3)cc2C1 (configuration not stated)	0	-2
CN(C)c1ccc(NC2=C(n3nnc4ccccc43)C(=O)c3ccccc3C2=O)cc1	51*	-9
COc1ccc(N2CC(c3nnc(NC(=O)COc4ccc(F)cc4)o3)CC2=O)cc1 (configuration not stated)	19	2
COc1ccc(C(C[N+](=O)[O-])c2c[nH]c3ccccc23)cc1 (configuration not stated)	36	-2
CCn1c(=N)c(S(=O)(=O)c2ccccc2)cc2c(=O)n3cccc(C)c3nc21	3	-8
CCOc1ccc(N2C=NS(=O)(=O)c3cccnc32)cc1	-6	-1
CC(=O)Nc1ccc(SC[C@H](CC(C)C)N2CCN(CCc3ccccc3)CCC2=O)cc1	50	-4
O=C(NC(Nc1cccc([N+](=O)[O-])c1)C(Cl)(Cl)Cl)c1cccnc1 (configuration not stated)	7	0
COC(=O)c1ccc2oc(=O)n(C)c2c1	2	-2
CCOc1ccc(N=C(C)C2=C(O)c3ccccc3C2=O)cc1	5	-8
CC(C)Cn1c(C2CCN(S(=O)(=O)Cc3cccc(F)c3)C2)nc2ccncc21 (configuration not stated)	-1	2
COc1cccc(NC(=O)c2ccccc2Cl)c1	-11	3
Cc1ccccc1-c1nc(C2CCN(C(=O)c3ccc(Br)cc3)CC2)no1	54*	10
Cc1nn2c(N)cc(-c3ccccc3)nc2c1-c1ccccc1	83*	1
CN(CC(O)COCc1ccccc1)C1CCCCC1 (configuration not stated)	-4	-4
